Measurements taken from PubChem BioAssay.
Calls of active or inactive are those of the source.

Experiments:
[1] = E. coli DRC41 culture turbidity changes, primary screen, E. coli filamentation inducer project, strain DRC41, OD650, 48 h (AID 1152);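 note: E. coli MC1000 strain DRC41 lacking acrAB efflux pump and sulA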; conditions: E. coli DRC41 (acrAB sulA), higher = more signal, called active from +8 up or from −8 down
[2] = small-molecule binders of probe aLefty1, primary screen, biochemical, small-molecule microarray, 635/667 nm fluorescence (AID 1153); conditions: higher = more signal;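 note: score merges spot fluorescence with signal-to-noise ratio from the scanned slide images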
[3] = PSAC antagonists in infected red cells, primary screen, cell-based, P. falciparum Indochina, OD700, 1 h (AID 1154); conditions: P. falciparum Indochina infected RBC osmotic lysis, higher = more signal, called active from +8 up or from −8 down
[4] = PSAC antagonists in infected red cells, primary screen, cell-based, P. falciparum Indochina, OD700, 2 h (AID 1155);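 note: lysis reports solute entry through the parasite surface anion channel PSAC; channel blockers reduce lysis of infected cells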; conditions: P. falciparum Indochina infected erythrocytes, osmotic lysis OD700; higher = more signal, called active from +8 up or from −8 down
[5] = osmotic lysis modulators in infected erythrocytes, primary screen, PSAC antagonist project, cell-based, P. falciparum Indochina, OD700, 3 h (AID 1156); conditions: higher = more signal, called active from +8 up or from −8 down
[6] = PSAC antagonists in infected red cells, primary screen, cell-based, P. falciparum Indochina, OD700, 18 h (AID 1157); conditions: P. falciparum Indochina infected erythrocytes, osmotic lysis OD700, 18 h; higher = more signal, called active from +8 up or from −8 down
[7] = modulators of S6 phosphorylation in cells, primary screen, cell-based, A549, cytoblot, luminescence, serum-stimulated (AID 1158); conditions: A549 phospho-S6 cytoblot, 5 h, higher = more signal;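 note: serum-stimulated A549 lung adenocarcinoma cells; signal is phosphorylated S6 detected by cytoblot immunostaining with HRP secondary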
[8] = biological target: NADPH oxidase 2 (Homo sapiens) (UniProt P04839); assay: NOX2-dependent H2O2 signal modulators, primary screen, NOX inhibitor project, cell-based, HEK293-NOX2, PMA-stimulated, Amplex Red fluorescence (AID 1159); conditions: 45 min, higher = more signal, called active from +8 up or from −8 down; note: test concentration not given here
Sequence of NADPH oxidase 2 (Homo sapiens) (P04839 whole entry, looked up): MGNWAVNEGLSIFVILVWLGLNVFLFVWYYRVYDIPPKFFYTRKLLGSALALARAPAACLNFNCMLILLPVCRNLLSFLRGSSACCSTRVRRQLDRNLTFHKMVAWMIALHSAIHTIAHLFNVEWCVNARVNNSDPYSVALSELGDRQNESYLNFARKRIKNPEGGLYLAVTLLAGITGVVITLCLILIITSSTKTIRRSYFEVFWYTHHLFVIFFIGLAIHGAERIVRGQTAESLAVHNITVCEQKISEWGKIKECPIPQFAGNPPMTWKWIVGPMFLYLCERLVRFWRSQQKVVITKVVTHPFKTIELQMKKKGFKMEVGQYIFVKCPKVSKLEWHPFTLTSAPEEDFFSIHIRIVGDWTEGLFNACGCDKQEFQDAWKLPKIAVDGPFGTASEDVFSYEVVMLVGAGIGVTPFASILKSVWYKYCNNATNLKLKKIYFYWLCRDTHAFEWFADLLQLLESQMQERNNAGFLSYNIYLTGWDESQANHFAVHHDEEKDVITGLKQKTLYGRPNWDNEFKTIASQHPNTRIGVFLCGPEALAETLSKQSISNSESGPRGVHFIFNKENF

[9] = biological target: NADPH oxidase 4 (Homo sapiens) (UniProt Q9NPH5); assay: NOX4-dependent H2O2 signal modulators, primary screen, NOX inhibitor project, cell-based, HEK293-NOX4, tetracycline-induced, Amplex Red fluorescence (AID 1160); conditions: 45 min, higher = more signal, called active from +8 up or from −8 down
Sequence of NADPH oxidase 4 (Homo sapiens) (Q9NPH5 whole entry, looked up): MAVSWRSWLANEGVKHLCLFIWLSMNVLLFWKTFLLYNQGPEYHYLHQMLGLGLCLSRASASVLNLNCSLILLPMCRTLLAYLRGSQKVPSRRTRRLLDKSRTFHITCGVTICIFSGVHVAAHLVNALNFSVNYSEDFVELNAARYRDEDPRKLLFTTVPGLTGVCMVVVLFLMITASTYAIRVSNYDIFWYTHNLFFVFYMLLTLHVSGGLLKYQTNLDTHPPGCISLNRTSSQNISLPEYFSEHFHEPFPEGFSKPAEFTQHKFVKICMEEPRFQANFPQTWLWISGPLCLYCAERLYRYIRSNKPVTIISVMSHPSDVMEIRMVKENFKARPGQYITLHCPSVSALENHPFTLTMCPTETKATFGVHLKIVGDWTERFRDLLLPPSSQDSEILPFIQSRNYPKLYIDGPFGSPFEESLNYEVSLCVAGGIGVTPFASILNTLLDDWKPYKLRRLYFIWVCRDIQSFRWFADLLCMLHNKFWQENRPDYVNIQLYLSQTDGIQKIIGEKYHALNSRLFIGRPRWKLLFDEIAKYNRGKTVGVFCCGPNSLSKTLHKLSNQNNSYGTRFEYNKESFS

[10] = biological target: NADPH oxidase 5 (Homo sapiens) (UniProt Q96PH1); assay: NOX5-dependent H2O2 signal modulators, primary screen, NOX inhibitor project, cell-based, HEK293-NOX5, Amplex Red fluorescence (AID 1161); conditions: HEK293-NOX5, ionomycin, 45 min, higher = more signal
Sequence of NADPH oxidase 5 (Homo sapiens) (Q96PH1 whole entry, looked up): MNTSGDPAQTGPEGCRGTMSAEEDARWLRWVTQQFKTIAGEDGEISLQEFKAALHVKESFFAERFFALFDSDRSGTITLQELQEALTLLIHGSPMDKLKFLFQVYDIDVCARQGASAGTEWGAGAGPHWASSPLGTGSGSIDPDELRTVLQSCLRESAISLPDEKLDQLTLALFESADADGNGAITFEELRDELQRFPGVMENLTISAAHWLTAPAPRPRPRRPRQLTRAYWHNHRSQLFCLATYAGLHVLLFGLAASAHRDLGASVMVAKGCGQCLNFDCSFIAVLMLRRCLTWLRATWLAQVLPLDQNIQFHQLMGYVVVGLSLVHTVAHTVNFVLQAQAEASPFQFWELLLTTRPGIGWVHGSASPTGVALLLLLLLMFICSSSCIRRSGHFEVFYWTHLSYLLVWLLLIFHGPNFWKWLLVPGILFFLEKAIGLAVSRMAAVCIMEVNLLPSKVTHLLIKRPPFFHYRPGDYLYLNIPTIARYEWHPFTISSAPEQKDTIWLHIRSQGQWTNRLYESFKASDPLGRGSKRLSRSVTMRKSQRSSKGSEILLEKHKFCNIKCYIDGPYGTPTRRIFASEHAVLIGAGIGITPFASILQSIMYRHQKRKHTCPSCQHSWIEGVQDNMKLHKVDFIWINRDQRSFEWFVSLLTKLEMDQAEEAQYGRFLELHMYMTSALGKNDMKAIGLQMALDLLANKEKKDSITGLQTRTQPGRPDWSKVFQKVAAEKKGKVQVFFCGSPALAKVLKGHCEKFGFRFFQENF

[11] = A549 cell viability effects, profiling panel, calcein-AM fluorescence, 48 h, basal (AID 1162); conditions: higher = more signal; note: test concentration not given here
[12] = adipocyte viability effects, profiling panel, cell-based, 3T3-L1 adipocytes, calcein-AM fluorescence, 48 h, basal (AID 1163); conditions: 3T3-L1 adipocytes viability, higher = more signal; note: test concentration not given here
[13] = HepG2 cell viability effects, profiling panel, calcein-AM fluorescence, 48 h, basal (AID 1164); conditions: higher = more signal; note: test concentration not given here
[14] = MM1S cell viability effects, profiling panel, calcein-AM fluorescence, 48 h, basal (AID 1165); conditions: higher = more signal;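 note: viability of MM1S multiple myeloma cells under basal unstimulated conditions; test concentration not given here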
[15] = basal RPMI8226 viability, no added stimulus, profiling panel, cell-based, calcein-AM fluorescence, 48 h, PK04 Diversity Set (AID 1166); conditions: RPMI8226 myeloma viability, higher = more signal;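 note: cells grown under basal conditions without added stimulus; test concentration not given here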
[16] = basal HepG2 mitochondrial membrane potential changes, profiling panel, cell-based, JC-1 fluorescence, 24 h, 100 nL compound (AID 1167); conditions: higher = more signal; note: test concentration not given here
[17] = basal 3T3-L1 adipocyte mitochondrial potential changes, profiling panel, cell-based, JC-1 fluorescence, 3T3-L1 adipocytes, 24 h, 100 nL compound (AID 1168); conditions: JC-1 mitochondrial fluorescence, higher = more signal, called active from +8 up or from −8 down; note: test concentration not given here
[18] = basal RPMI8226 mitochondrial membrane potential changes, profiling panel, cell-based, JC-1 fluorescence, 24 h, 100 nL compound (AID 1169); conditions: RPMI8226 myeloma, JC-1 mitochondrial potential fluorescence, higher = more signal; note: test concentration not given here
[19] = basal MM1S mitochondrial membrane potential changes, profiling panel, cell-based, JC-1 fluorescence, 24 h, 100 nL compound (AID 1170); conditions: higher = more signal; note: test concentration not given here
[20] = A549 lung cancer cell viability effects, profiling panel, resazurin fluorescence, 24 h, PK04 Diversity Set (AID 1171); conditions: higher = more signal, called active from +8 up or from −8 down; note: test concentration not given here

Compound	z-score [1]	composite z-score [2]	z-score [3]	z-score [4]	z-score [5]	z-score [6]	z-score [7]	z-score [8]	z-score [9]	z-score [10]	z-score [11]	z-score [12]	z-score [13]	z-score [14]	z-score [15]	z-score [16]	z-score [17]	z-score [18]	z-score [19]	z-score [20]
C=C(COC)C(=O)CC[C@@H](OC(=O)c1ccccc1-c1ccccc1C(=O)O)c1ccccc1OCCO	-0.564 (inactive)	-0.103	5.01 (inactive)	0.281 (inactive)	1.03 (inactive)	-0.209 (inactive)	-0.813	0.26 (inactive)	-0.182 (inactive)	-0.933	-0.184	0.615	-0.248	-3.31	-3.75	-1.13	-0.305 (inactive)	-0.88	-1.84	0.393 (inactive)
C=CC[C@H](O)c1ccc(O)c(F)c1	-0.421 (inactive)	-0.555	0.307 (inactive)	0.131 (inactive)	-0.304 (inactive)	0.255 (inactive)	-0.165	-1.32 (inactive)	-0.305 (inactive)	0.113	-0.402	0.329	-0.821	-0.229	-0.426	-0.737	0.083 (inactive)	-0.153	0.384	-0.396 (inactive)
CCCCC(=C=CC[C@H](O)c1cccc(OCCO)c1)C[C@H](O)c1cc(Cl)cc(Cl)c1O	0.513 (inactive)	0.0999	22 (active)	5.56 (inactive)	0.718 (inactive)	1.48 (inactive)	0.295	-2.45 (inactive)	-1.46 (inactive)	-2.02	0.827	-0.241	0.358	-3.12	-1.24	0.0773	0.309 (inactive)	-0.00147	-1.05	1.57 (inactive)
COC(=O)C1(CC(C)C)C=C2C(=C(C)C(=O)C2C)CN1 (stereo not given)	-1.62 (inactive)	1.59	0.71 (inactive)	-0.161 (inactive)	0.396 (inactive)	0.421 (inactive)	-0.164	0.425 (inactive)	-1.51 (inactive)	-2.83	-1.23	-0.291	-1.14	-0.945	-1.77	-1.04	-1.83 (inactive)	0.147	-0.92	-0.726 (inactive)
C=CC[C@@]1(C(=O)NCCCOC)N=C(c2ccc(OCCCO)cc2)O[C@@H]1c1ccccc1CN=[N+]=[N-]	1.14 (inactive)	0.607	22.3 (active)	2.5 (inactive)	0.493 (inactive)	-1.34 (inactive)	0.812	-0.477 (inactive)	0.648 (inactive)	-0.274	-0.287	0.532	0.569	-0.459	-0.885	2.5	0.738 (inactive)	-0.728	0.0149	0.41 (inactive)
COC(=O)[C@@]1(Cc2ccc(F)cc2)[C@H]2c3cc(C(=O)N4CCCC4)n(CCSCCO)c3C[C@H]2CN1C(=O)c1ccccc1	-0.683 (inactive)	0.433	1.37 (inactive)	0.367 (inactive)	0.189 (inactive)	0.618 (inactive)	0.332	0.639 (inactive)	-0.179 (inactive)	-0.345	-0.354	0.75	0.706	-1.58	-0.118	1.3	-1.3 (inactive)	-0.00907	-0.303	-0.294 (inactive)
COCCCNC(=O)[C@@]1(Cc2ccccc2I)c2ccccc2C(=O)N(Cc2ccccc2C(F)(F)F)[C@H]1c1ccc(CO)cc1	-0.506 (inactive)	-0.142	3.42 (inactive)	1.31 (inactive)	2.09 (inactive)	0.866 (inactive)	-0.55	0.227 (inactive)	-1.01 (inactive)	-1.42	-0.369	-0.884	-0.305	-1.14	-1.61	0.405	-1.19 (inactive)	-0.578	-0.553	1.77 (inactive)
CC(C)(C)OC(=O)CC[C@@]1(C(N)=O)N=C(c2ccc(OCCCO)cc2)O[C@@H]1c1ccccc1CN=[N+]=[N-]	-0.216 (inactive)	0.997	23.4 (active)	5.68 (inactive)	-1.49 (inactive)	0.739 (inactive)	0.0301	1.11 (inactive)	1.09 (inactive)	0.369	0.105	-0.288	0.886	0.0855	0.116	-1.08	-0.216 (inactive)	0.698	-0.829	0.112 (inactive)
O=C1N(Cc2ccccc2)Cc2ccccc2C[C@@]12COC(c1ccc(OCCCO)cc1)=N2	-0.595 (inactive)	0.179	20.3 (active)	4.93 (inactive)	3.72 (inactive)	1.48 (inactive)	-0.087	-5.75 (inactive)	-0.977 (inactive)	-1.8	-1.62	1.06	0.325	-3.63	-4.39	-0.641	0.172 (inactive)	-1.18	-1.91	-2.8 (inactive)
